Measurements reported in PubChem BioAssay (NCATS).
Records with an inconclusive call do not appear. Activity calls are given as the source filed them. Calls follow the shape of the dose curve; as a rule, active = well fitted curve in the direction sought with a large enough effect; inconclusive = small, poorly fitted or top-dose-only effect, or another doubt; inactive = no such curve, though single readings can be large; an effect the other way counts as inactive or inconclusive.

Legend:
[1] = qHTS of pediatric cancer cell lines to identify multiple opportunities for drug repurposing: Primary screen for SK-N-MC cells (AID 1347093);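 also: series mostly up to about 46 µM; plate controls were DMSO neutral control for no effect and bortezomib for full effect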
Summary of the method: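 Metabolically active cells were quantified by ATP-dependent luminescence (CellTiter-Glo, 15 min at room temperature) following 48 h treatment. Cells had been plated at 500-1,000 per well and settled for 5 h beforehand.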

[2] = qHTS of pediatric cancer cell lines to identify multiple opportunities for drug repurposing: Primary screen for BT-37 cells (AID 1347094);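 also: series mostly up to about 57 µM; plate controls were DMSO for no effect and bortezomib for full effect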
Summary of the method: (§1)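 Primary screen of approved and investigational compounds on cells in growth media at 37 degrees C, 5% CO2. MIPE set at 11-point and NPC set at 8-point dilutions; viability scored by ATP-based luminescence at 48 hours.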

[3] = qHTS of pediatric cancer cell lines to identify multiple opportunities for drug repurposing: Primary screen for NB-EBc1 cells (AID 1347095);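 also: plate controls were DMSO neutral control for no effect and bortezomib for full effect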
Summary of the method: as §1

[4] = qHTS of pediatric cancer cell lines to identify multiple opportunities for drug repurposing: Primary screen for U-2 OS cells (AID 1347096);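 also: plate controls were DMSO wells for no effect and bortezomib positive control wells for full effect; nearly all actives have a fitted effect of over 50% in size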
Summary of the method: (§2)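 Viability after 48 h compound treatment at 37C, 500-1,000 cells/well, read as ATP luminescence with CellTiter-Glo. Primary screens used 11-point (MIPE, 0.78 nM-46 µM) or 8-point (NPC, 0.59 nM-46 µM) final concentrations; follow-up screens used 11-point dilutions.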

[5] = qHTS of pediatric cancer cell lines to identify multiple opportunities for drug repurposing: Primary screen for Saos-2 cells (AID 1347097); also: % is scaled to controls: 0 for no effect and ±100 for the full control effect; nearly all actives have a fitted effect of over 40% in size
Summary of the method: as §1

[6] = qHTS of pediatric cancer cell lines to identify multiple opportunities for drug repurposing: Primary screen for SK-N-SH cells (AID 1347098);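 also: DMSO served as neutral control and bortezomib at 2.3 µM as positive control; % is scaled to controls: 0 for no effect and ±100 for the full control effect; nearly all actives have a fitted effect of over 65% in size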
Summary of the method: (§3)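 Cells (500-1,000/well) rested 5 h, then received compounds for 48 h; metabolically active cells were measured by CellTiter-Glo luminescence. Final concentrations spanned up to 46 µM (MIPE, 11-point) or 0.59 nM-46 µM (NPC, 8-point) in primary screens, 11-point in follow-ups.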

[7] = qHTS of pediatric cancer cell lines to identify multiple opportunities for drug repurposing: Primary screen for NB1643 cells (AID 1347099);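 also: plate controls were DMSO neutral control for no effect and bortezomib positive control for full effect; nearly all actives have a fitted effect of over 50% in size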
Summary of the method: as §1

[8] = qHTS of pediatric cancer cell lines to identify multiple opportunities for drug repurposing: Primary screen for LAN-5 cells (AID 1347100);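 also: plate controls were DMSO neutral control for no effect and bortezomib positive control for full effect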
Summary of the method: as §2

[9] = qHTS of pediatric cancer cell lines to identify multiple opportunities for drug repurposing: Primary screen for BT-12 cells (AID 1347101);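 also: plate controls were DMSO for no effect and bortezomib positive control for full effect; nearly all actives have a fitted effect of over 25% in size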
Summary of the method: as §3

[10] = qHTS of pediatric cancer cell lines to identify multiple opportunities for drug repurposing: Primary screen for Rh18 cells (AID 1347102); also: % is scaled to controls: 0 for no effect and ±100 for the full control effect; nearly all actives have a fitted effect of over 65% in size
Summary of the method: as §2

CN1[C@@H]2CC[C@H]1CC(NC(=O)n1c(=O)[nH]c3ccccc31)C2 (stereo not given in full)
inactive: Potency [1] | Potency [2] | Potency [3] | Potency [4] | Potency [5] | Potency [6] | Potency [7] | Potency [8] | Potency [9] | Potency [10]

CN1CC(=O)N2[C@H](c3ccc4c(c3)OCO4)c3[nH]c4ccccc4c3C[C@@H]2C1=O
inactive: Potency [1] | Potency [2] | Potency [3] | Potency [4] | Potency [5] | Potency [6] | Potency [7] | Potency [8] | Potency [9] | Potency [10]

O=[N+]([O-])c1nccn1CO[C@@H](CO)[C@H](O)CO
inactive: Potency [1] | Potency [2] | Potency [3] | Potency [4] | Potency [5] | Potency [6] | Potency [7] | Potency [8] | Potency [9] | Potency [10]

O=C(CCCCC(=O)Nc1c(I)cc(I)c(C(=O)O)c1I)Nc1c(I)cc(I)c(C(=O)O)c1I
inactive: Potency [1] | Potency [2] | Potency [3] | Potency [4] | Potency [5] | Potency [6] | Potency [7] | Potency [8] | Potency [9] | Potency [10]

O=C(c1ccccc1)c1ccccc1
inactive: Potency [1] | Potency [2] | Potency [3] | Potency [4] | Potency [5] | Potency [6] | Potency [7] | Potency [8] | Potency [9] | Potency [10]

CC(C)C(=O)Nc1cccc(C2CN3CCSC3=N2)c1 (stereo not given)
inactive: Potency [1] | Potency [2] | Potency [3] | Potency [4] | Potency [5] | Potency [6] | Potency [7] | Potency [8] | Potency [9] | Potency [10]

CN(C(=O)C(Cl)Cl)c1ccc(OC(=O)c2ccco2)cc1
inactive: Potency [1] | Potency [2] | Potency [3] | Potency [4] | Potency [5] | Potency [6] | Potency [7] | Potency [8] | Potency [9] | Potency [10]

Cc1sccc1Br
inactive: Potency [1] | Potency [2] | Potency [3] | Potency [4] | Potency [5] | Potency [6] | Potency [7] | Potency [8] | Potency [9] | Potency [10]

NCC[C@H](O)C(=O)N[C@@H]1C[C@H](N)[C@@H](O[C@H]2O[C@H](CN)[C@@H](O)[C@H](O)[C@@H]2O)[C@H](O)[C@@H]1O[C@H]1O[C@H](CO)[C@@H](O)[C@H](N)[C@@H]1O
inactive: activity change, negative = cytotoxic [1] -10.7% [at 0.597 µM] | activity change, negative = cytotoxic [2] 11.5% [at 0.745 µM] | activity change, negative = cytotoxic [3] 17.9% [at 0.597 µM] | activity change, negative = cytotoxic [4] 14.2% [at 0.597 µM] | activity change, negative = cytotoxic [5] 9.12% [at 0.597 µM] | activity change, negative = cytotoxic [6] -13.1% [at 0.741 µM] | activity change, negative = cytotoxic [7] 2.83% [at 0.597 µM] | activity change, negative = cytotoxic [8] 0.172% [at 0.597 µM] | activity change, negative = cytotoxic [9] 5.54% [at 0.745 µM] | activity change, negative = cytotoxic [10] 1.72% [at 0.597 µM]

O=C(C1CCCCC1)N1CC(=O)N2CCCc3ccccc3C2C1 (stereo not given)
inactive: Potency [1] | Potency [2] | Potency [3] | Potency [4] | Potency [5] | Potency [6] | Potency [7] | Potency [8] | Potency [9] | Potency [10]

Cc1ccc(C(C)OC(=O)C2(C)CCC(C(=O)O)C2(C)C)cc1 (stereo not given)
inactive: Potency [1] | Potency [2] | Potency [3] | Potency [4] | Potency [5] | Potency [6] | Potency [7] | Potency [8] | Potency [9] | Potency [10]

CC(=O)N[C@@H](CCC(N)=O)C(=O)O
inactive: Potency [1] | Potency [2] | Potency [3] | Potency [4] | Potency [5] | Potency [6] | Potency [7] | Potency [8] | Potency [9] | Potency [10]

O=C(O)Cc1ccccc1Oc1ccc(Cl)cc1Cl
inactive: Potency [1] | Potency [2] | Potency [3] | Potency [4] | Potency [5] | Potency [6] | Potency [7] | Potency [8] | Potency [9] | Potency [10]

C[C@H]1NCc2cc(-c3ccc4c(=O)c(C(=O)O)cn(C5CC5)c4c3OC(F)F)ccc21
inactive: Potency [1] | Potency [2] | Potency [3] | Potency [4] | Potency [5] | Potency [6] | Potency [7] | Potency [8] | Potency [9] | Potency [10]

O=C(O)CNC(=O)CNC(=O)CNC(=O)CSC(=O)c1ccccc1
inactive: Potency [1] | Potency [2] | Potency [3] | Potency [4] | Potency [5] | Potency [6] | Potency [7] | Potency [8] | Potency [9] | Potency [10]

CCN(CC)CCN
inactive: Potency [1] | Potency [2] | Potency [3] | Potency [4] | Potency [5] | Potency [6] | Potency [7] | Potency [8] | Potency [9] | Potency [10]

CCCCCCCC(=O)[O-].CCCCCCCC(=O)[O-].[Zn+2]
inactive: Potency [1] | Potency [2] | Potency [3] | Potency [4] | Potency [5] | Potency [6] | Potency [7] | Potency [8] | Potency [9] | Potency [10]

Cc1c(F)cc2c(=O)c(C(=O)O)cn3c2c1CCC3C (stereo not given)
inactive: Potency [1] | Potency [2] | Potency [3] | Potency [4] | Potency [5] | Potency [6] | Potency [7] | Potency [8] | Potency [9] | Potency [10]

CO[C@]1(NC(=O)CSC(F)F)C(=O)N2C(C(=O)O)=C(CSc3nnnn3CCO)CO[C@H]21
inactive: Potency [1] | Potency [2] | Potency [3] | Potency [4] | Potency [5] | Potency [6] | Potency [7] | Potency [8] | Potency [9] | Potency [10]
